The record followed here is paper PMC5540273 (PLoS ONE, 2017).

Some test systems named below: PIKFYVE; PIM1; PIM2; PIM3; PIP5K1A; PIP5K1C; PIP5K2B.
Holding throughout (conditions): concentration: 1 μM, replicates: in singlicate; n = 1
The next experiment has as its system T1, PIK4CB.
T1 construct: gene PI4KB

The next experiment relates to T2, PIP5K2C.
T2 construct: gene PIP4K2C

The next experiment deals with T3, PKAC-alpha.
T3 construct: gene PRKACA
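Note: KINOMEscan kinase panel screen.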

Regarding `COc1cc2ncnc(Nc3cccc(Br)c3)c2cc1OC.Cl` [GI230329], the “%Inh” value with PIK4CB is recorded as 0%; with PIKFYVE, 32%; with PIM1, 21%; in the experiment with PIM2 it was 0%; in the experiment with PIM3, 14%; in the experiment on PIP5K1A, 0%. Besides, the “%Inh” value in the experiment on PIP5K1C was determined as 79%; in the experiment on PIP5K2B it was 14%; in the experiment with PIP5K2C, 52%; with PKAC-alpha it was 0%.

Consider `CNCc1ccc2nc(NC(=O)c3ccc(C(C)(C)C)cc3)cn2c1`, for which the “%Inh” value with PIK4CB was 19%; in the experiment on PIKFYVE, 0%; in the experiment on PIM1 it was 0%; in the experiment with PIM2 it was 9%; with PIM3 it was 23%; with PIP5K1A, 0%. The “%Inh” value is 17% in the experiment on PIP5K1C, 11% with PIP5K2B, 30% in the experiment on PIP5K2C and 0% with PKAC-alpha.

Turning to `COC(=O)C(Cc1ccccc1)NC(=O)NC1CCN(c2ccnc(Nc3ccc(F)cc3)n2)C1` (centres unmarked) [GSK1379714], the “%Inh” value turned out to be 7% in the experiment on PIK4CB; 22% in the experiment on PIKFYVE; 0% with PIM1; 0% in the experiment on PIM2; 0% in the experiment on PIM3; 45% in the experiment with PIP5K1A. Besides, the “%Inh” value is 35% with PIP5K1C, 30% with PIP5K2B, 36% in the experiment with PIP5K2C and 0% in the experiment on PKAC-alpha.

On to `CC(C)c1cc(-c2ccc3c(N)n[nH]c3c2)nc(N)n1` [GSK2250882], for which the “%Inh” value is reported as 0% in the experiment on PIK4CB; 0% in the experiment with PIKFYVE; 20% in the experiment on PIM1; 0% with PIM2; 15% with PIM3; 26% in the experiment on PIP5K1A. Further, the “%Inh” value is listed as 49% in the experiment with PIP5K1C, 36% in the experiment with PIP5K2B, 2% in the experiment with PIP5K2C and 0% in the experiment with PKAC-alpha.

Take `Cc1ccc(NC(=O)c2ccc(Cl)cc2)cc1-c1ccc(C(=O)Nc2ccncc2)cc1` [GSK1398467]: the “%Inh” value in the experiment on PIK4CB, in the experiment with PIKFYVE, in the experiment with PIM1, in the experiment on PIM2, in the experiment on PIM3 and with PIP5K1A was 0% in each case. Moreover, the “%Inh” value in the experiment on PIP5K1C amounted to 45%; in the experiment on PIP5K2B, 0%; in the experiment on PIP5K2C, 33%; in the experiment on PKAC-alpha, 0%.

As to `O=C(Nc1n[nH]c2nc(-c3ccco3)c(Br)cc12)C1CCN(Cc2ccccc2)C1.O=C(O)[C@H](O)[C@@H](O)C(=O)O` (centres unmarked) [SB-742034], the “%Inh” value in the experiment on PIK4CB is 14%; with PIKFYVE it was 7%; in the experiment on PIM1 it was 9%; in the experiment with PIM2, 5%; in the experiment on PIM3, 28%; in the experiment on PIP5K1A, 0%. Further, the “%Inh” value in the experiment with PIP5K1C was determined as 0%; in the experiment with PIP5K2B, 0%; in the experiment with PIP5K2C, 0%; with PKAC-alpha, 10%.

For the compound `O=c1cc(N2CCOCC2)nc2n(Cc3cccc(Cl)c3Cl)c3ccccc3n12` [GSK2299009], the “%Inh” value in the experiment with PIK4CB, in the experiment with PIKFYVE, in the experiment on PIM1, in the experiment with PIM2, in the experiment with PIM3 and with PIP5K1A was 0% in each case. Further, the “%Inh” value with PIP5K1C is 17%; in the experiment with PIP5K2B, 0%; with PIP5K2C it was 0%; with PKAC-alpha, 0%.

On to `CCCCc1nn2ncccc2c1-c1ccnc(NC2CC2)n1` [GW684374], for which the “%Inh” value in the experiment with PIK4CB amounted to 35%; in the experiment with PIKFYVE, 0%; in the experiment on PIM1, 0%; with PIM2, 0%; in the experiment with PIM3, 0%; in the experiment with PIP5K1A, 0%. Further, the “%Inh” value in the experiment with PIP5K1C is 36%; with PIP5K2B it was 0%; with PIP5K2C, 75%; in the experiment with PKAC-alpha, 0%.

As to `COc1ccc(Nc2nccc(-c3ccc(NC(=O)c4cc5cc(F)ccc5[nH]4)cc3)n2)cc1` [GSK1229496], the “%Inh” value in the experiment with PIK4CB was found to be 0%; in the experiment with PIKFYVE, 0%; in the experiment with PIM1 it was 0%; in the experiment on PIM2, 0%; in the experiment on PIM3, 0%; in the experiment with PIP5K1A it was 37%. Moreover, the “%Inh” value came to 54% with PIP5K1C, 17% in the experiment on PIP5K2B, 41% with PIP5K2C and 0% with PKAC-alpha.

Take `O=C(Nc1n[nH]c2nc(-c3cccs3)c(Br)cc12)C1CC1` [SB-735297]: the “%Inh” value in the experiment on PIK4CB is recorded as 12%; with PIKFYVE it was 2%; in the experiment with PIM1, 0%; with PIM2, 0%; with PIM3 it was 0%; with PIP5K1A, 15%. The “%Inh” value in the experiment with PIP5K1C, in the experiment on PIP5K2B, with PIP5K2C and with PKAC-alpha was 0% in each case.

In the case of `Cc1nccc(-c2c(-c3ccc(F)cc3)ncn2CCCN2CCOCC2)n1.Cl` [SB-282975], the “%Inh” value in the experiment on PIK4CB was found to be 42%; with PIKFYVE, 0%; with PIM1, 0%; with PIM2 it was 13%; in the experiment with PIM3, 0%; with PIP5K1A, 0%. Besides, the “%Inh” value with PIP5K1C is recorded as 22%; in the experiment on PIP5K2B, 0%; with PIP5K2C, 18%; in the experiment on PKAC-alpha, 24%.

Turning to `Cc1ccccc1Cn1ccn2c(=O)cc(N3CCOCC3)nc12` [GSK2269905], the “%Inh” value with PIK4CB is 9%; with PIKFYVE it was 0%; with PIM1, 17%; with PIM2, 0%; in the experiment on PIM3, 0%; in the experiment on PIP5K1A, 0%. The “%Inh” value came out at 11% with PIP5K1C, 12% in the experiment on PIP5K2B, 10% in the experiment with PIP5K2C and 0% in the experiment on PKAC-alpha.

As for `O=C(Nc1n[nH]c2cc(-c3ccsc3)ccc12)C1CC1` [SB-732932], the “%Inh” value with PIK4CB stood at 27%; in the experiment with PIKFYVE it was 0%; with PIM1, 18%; in the experiment with PIM2, 0%; in the experiment with PIM3, 11%; in the experiment on PIP5K1A it was 61%. Further, the “%Inh” value in the experiment with PIP5K1C is recorded as 3%; in the experiment with PIP5K2B, 52%; in the experiment with PIP5K2C, 3%; in the experiment on PKAC-alpha, 0%.

`Cc1c(Cn2c3ccccc3n3c(=O)cc(N4CCOCC4)nc23)cccc1C(F)(F)F` [GSK2306394]: the “%Inh” value in the experiment on PIK4CB amounted to 90.3%; in the experiment with PIKFYVE, 0%; with PIM1 it was 6%; in the experiment on PIM2, 0%; with PIM3, 0%; with PIP5K1A, 0%. Further, the “%Inh” value in the experiment with PIP5K1C was determined as 8%; with PIP5K2B, 20%; with PIP5K2C, 0%; in the experiment on PKAC-alpha, 0%.

With `CS(=O)(=O)Cc1ccc(Nc2nccc(-c3c(-c4cccc(NC(=O)C5CCCCC5)c4)nn4ncccc34)n2)cc1` [GSK350559], the “%Inh” value is given as 45% with PIK4CB; 2% in the experiment on PIKFYVE; 12% in the experiment on PIM1; 10% in the experiment on PIM2; 17% in the experiment on PIM3; 0% in the experiment with PIP5K1A. Besides, the “%Inh” value is recorded as 100% in the experiment on PIP5K1C, 12% with PIP5K2B, 83% in the experiment with PIP5K2C and 31% in the experiment on PKAC-alpha.

Regarding `CC(=O)c1c(C)c2cnc(Nc3ccn(C)n3)nc2n(C2CCCC2)c1=O`, the “%Inh” value was determined as 0% in the experiment on PIK4CB; 9% in the experiment with PIKFYVE; 0% in the experiment with PIM1; 0% in the experiment with PIM2; 0% in the experiment on PIM3; 0% in the experiment with PIP5K1A. The “%Inh” value with PIP5K1C was 1%; in the experiment with PIP5K2B, 0%; with PIP5K2C, 91.9%; in the experiment with PKAC-alpha, 0%.

`Cc1ccc(-c2nc(Nc3ccncc3)c3ccccc3n2)s1` [GSK189015]: the “%Inh” value in the experiment with PIK4CB came out at 5%; in the experiment on PIKFYVE it was 63%; with PIM1 it was 17%; in the experiment on PIM2, 0%; in the experiment on PIM3, 12%; in the experiment with PIP5K1A, 0%. The “%Inh” value in the experiment on PIP5K1C was found to be 22%; with PIP5K2B, 14%; in the experiment on PIP5K2C, 1%; in the experiment on PKAC-alpha, 21%.
